# HEK cytotox: cytotoxic compounds in HEK 293 cells | hit rate 6.6% among 94,000 | Potency, µM (series often up to 115 µM), hits mostly inhibitors | HEK 293 viability, ATP luminescence (CellTiter-Glo), 48-72 h; further: nearly all actives have a fitted effect of over 60% in size
#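 250 HEK 293 cells/well; compound by pintool; incubated 48 or 72 hr at 37 degree Celsius; CellTiter-Glo added, 10 min RT, luminescence imaged.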
# Luciferase inh: inhibitors of firefly (Photinus pyralis) luciferase | P08659 | AID 1347043 | purified P. pyralis luciferase, luminescence, biochemical | hit rate 2.5% among 76,000 | Potency, µM (titrated, usually from 115 µM), hits mostly inhibitors; further: nearly all actives have a fitted effect of over 65% in size
#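 Purified 10nM P. pyralis luciferase with 10uM D-luciferin and 10uM ATP in 50mM Tris acetate pH 7.5, 10mM Mg acetate, 0.01% Tween-20, 0.05% BSA. qHTS titration; luminescence read by CCD imager.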
# NPR1 antag: antagonists of human natriuretic peptide receptor Npr1 | AID 1347048 | HEK293 hNpr1 GloSensor cGMP, ANP-stimulated luminescence | P16066 | Potency, µM (highest dose often 46.3 µM), actives largely listed as inhibitors | hit rate 1.6% among 76,000; calls by dose curve; further: nearly all actives have a fitted effect of over 60% in size
# Target sequence (P16066 whole entry, looked up): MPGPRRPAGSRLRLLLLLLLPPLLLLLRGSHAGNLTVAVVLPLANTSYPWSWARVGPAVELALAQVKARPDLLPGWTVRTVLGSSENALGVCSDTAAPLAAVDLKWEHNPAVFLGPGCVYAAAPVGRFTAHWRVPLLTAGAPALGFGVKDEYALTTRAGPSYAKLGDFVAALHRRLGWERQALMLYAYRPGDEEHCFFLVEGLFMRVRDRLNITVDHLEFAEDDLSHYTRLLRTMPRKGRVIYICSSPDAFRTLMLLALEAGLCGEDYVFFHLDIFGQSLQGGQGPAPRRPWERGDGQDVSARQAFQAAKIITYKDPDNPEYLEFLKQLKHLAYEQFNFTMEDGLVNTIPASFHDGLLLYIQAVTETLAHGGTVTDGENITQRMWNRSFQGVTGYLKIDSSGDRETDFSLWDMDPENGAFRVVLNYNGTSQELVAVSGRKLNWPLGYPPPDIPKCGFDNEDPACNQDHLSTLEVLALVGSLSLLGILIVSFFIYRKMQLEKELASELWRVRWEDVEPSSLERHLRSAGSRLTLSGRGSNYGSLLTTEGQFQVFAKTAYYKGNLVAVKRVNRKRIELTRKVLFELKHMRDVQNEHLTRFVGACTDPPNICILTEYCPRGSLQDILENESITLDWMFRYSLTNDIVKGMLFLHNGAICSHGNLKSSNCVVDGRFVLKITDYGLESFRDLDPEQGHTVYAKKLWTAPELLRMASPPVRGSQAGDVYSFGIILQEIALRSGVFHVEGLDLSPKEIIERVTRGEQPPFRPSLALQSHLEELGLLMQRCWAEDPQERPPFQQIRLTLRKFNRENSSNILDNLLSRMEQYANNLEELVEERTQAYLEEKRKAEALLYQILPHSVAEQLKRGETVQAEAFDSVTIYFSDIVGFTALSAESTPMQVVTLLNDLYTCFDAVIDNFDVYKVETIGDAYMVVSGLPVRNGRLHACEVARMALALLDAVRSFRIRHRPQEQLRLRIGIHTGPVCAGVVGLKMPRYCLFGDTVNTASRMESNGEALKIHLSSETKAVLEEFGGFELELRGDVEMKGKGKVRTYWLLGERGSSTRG
#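 HEK293 cells stably expressing human Npr1 and cGMP GloSensor pGS-40F, loaded 2 h with 2% GloSensor reagent, given compound 30 min at room temperature. Luminescence read before and 20 min after 0.1 nM hNppA.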
# NIH3T3 tox: NIH 3T3 cell cytotoxicity. hit rate 4.3% among 94,000. NIH 3T3 viability, CellTiter-Glo ATP luminescence, 48-72 h. Potency, µM (doses to about 96.7 µM), most hits filed as inhibitors; further: nearly all actives have a fitted effect of over 55% in size
#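 Cytotoxicity was measured by CellTiter-Glo ATP luminescence after 48 or 72 h compound exposure at 37 °C. Mouse NIH 3T3 fibroblasts were seeded at 400 cells/well and dosed by 23 nL pin transfer.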
# Numbers stand for hits; 0 = inactive; ? = inconclusive; - = no result given. Sampled rows, rich in hits. Any-hit rate of the full collection: about 11%. Unless noted, the call rests on the fitted dose curve; in most records, active means well fitted curve in the direction sought with a large enough effect; inconclusive means small, poorly fitted or top-dose-only effect, or another doubt; inactive means no such curve, though single readings can be large; an effect the other way counts as inactive or inconclusive.
SMILES,HEK cytotox,Luciferase inh,NPR1 antag,NIH3T3 tox
COc1ccccc1CNC(=O)c1cc2n(n1)CC(c1ccc(Cl)cc1)OC2 (stereo not drawn),40µM,0,?,?
O=C(c1ccccn1)N1CCN(Cc2ccccc2-c2ccccc2F)CC1,0,-,-,0
O=S(=O)(CCNc1cc(C2CC(O)C2)ncn1)c1ccc(F)cc1 (stereo not drawn),0,0,0,0
O=C(NCc1ccc(F)cc1)c1cc(-c2ccccc2)c2nncn2n1,0,-,-,0
CCN(Cc1ccccc1F)C(=O)c1cc(COc2ccccc2)[nH]n1,?,0,0,?
O=C(c1ccc(Cl)nc1)N1CCN(Cc2ccccc2-c2cccnc2)CC1,?,-,-,0
COc1cccc(CN2Cc3nc(-c4cccc(O)c4)ccc3OCC2=O)c1,100µM,0,0,?
O=c1n(-c2ccncc2)nc2n1CCN(Cc1ccc(F)cc1)C2,?,0,?,?
N#Cc1cccc(CN2CC[C@H](c3nc4ccccc4[nH]3)C2)c1,50µM,0,0,56µM
COCCNc1ncc(-c2ccc(F)cc2)c2c1OCC2,?,16µM,0,?
CCC(=O)N(C1CCOCC1)C1CCN(S(=O)(=O)c2ccc(F)cc2F)CC1,0,0,0,0
COc1ccc(NC(=O)[C@@H]2C[C@H](c3ccc(F)cc3)N(Cc3csc(C)n3)C2)c(C)c1,89µM,0,0,71µM
CC(C)N1C[C@@H]2C[C@H]1C(=O)N(Cc1ccc(OC(F)(F)F)cc1)c1ccccc1O2,71µM,0,0,?
COCCC1(NC(=O)Cc2cccc(OC)c2)CCN(S(C)(=O)=O)CC1,0,-,-,0
Cc1cc(C)c(CNC(=O)c2cc(-c3ccccc3O)cc3c2OCCN3C(C)C)c(=O)[nH]1,?,0,0,?
O=C(CNC(=O)c1cccc(-c2ccc(C(F)(F)F)cc2)c1)NCCc1ccc(Cl)cc1,15.8µM,-,-,0
CC(=O)Nc1ccc(S(=O)(=O)N[C@H]2CO[C@H]3[C@@H]2OC[C@@H]3n2nnnc2Oc2cccc(N(C)C)c2)cc1,0,0,0,0
c1ccc(-c2ccc(CNCc3cccs3)o2)cc1,?,35.5µM,0,0
COc1ccc(CCc2nc3nccc(-c4ccc(OC)c(OC)c4)n3n2)cc1,35µM,?,0,?
Cc1nn(-c2ccccc2)c2c1C(C)N(C1CCCN(C(=O)N(C)C)C1)C2=O (stereo not drawn),?,-,-,0
CC1Oc2ccc(NC(=O)Cc3ccc(F)cc3)cc2CN(Cc2ccc(Cl)cc2)C1=O (stereo not drawn),40µM,0,0,28µM
COc1ccc(CC2CCOC3(CCN(C(=O)CC(C)C)CC3)C2)cc1 (stereo not drawn),?,0,?,?
OCCC1CN(c2ccc(-c3nc(CCCc4ccccc4)no3)cn2)CCO1 (stereo not drawn),50.1µM,0,?,?
O=S(=O)(c1ccccc1F)N1CCC(OCc2noc(C3CCCO3)n2)CC1 (stereo not drawn),?,-,-,0
Cc1ccc([S+](=O)([O-])N2CCN(CCCn3nc4n(c3=O)CCCC4)CC2)cc1,0,-,-,0
SMILES,HEK cytotox,Luciferase inh,NPR1 antag,NIH3T3 tox
Cc1ccc(C(=O)N2CCC3(CC2)CC(=O)c2ccc(Cl)cc2O3)cc1,?,0,?,35µM
CC1=C[C@@H](CNS(=O)(=O)c2ccc(C#N)cc2)[C@H](C(C)C)C[C@H]1CC(=O)NCc1ccc(C#N)cc1,?,0,0,?
COc1ccc2nc(NC(=O)Cn3nc4c(cc3=O)CCCC4)sc2c1,0,?,0,0
O=C(CCC1CCCN(S(=O)(=O)c2ccccc2)C1)NCC1CCCCC1 (stereo not drawn),?,0,?,?
CC(=O)N1CCC(COc2ccc3c(cnn3CC[S+](C)(=O)[O-])c2)CC1,0,?,0,?
CN1Cc2ccc(NCc3ccccc3)nc2C(C)(C(=O)NC2CCC2)C1 (stereo not drawn),?,0,0,?
CCc1ccccc1-n1nc(-c2c(C)nc3scc(CC(=O)NCc4ccco4)n3c2=O)cc1C,?,0,0,?
O=C(Cc1ccc(F)cc1)NC1CCN(c2cc(-c3ccccc3)[nH]n2)CC1,?,0,0,?
CC(C)C1CN(C(=O)c2n[nH]c3c2CCC3)CCC(=O)N1CC1CC1 (stereo not drawn),0,0,0,0
CSCC[C@@H]1NC(=O)c2cc(NC(=O)c3ccc4ccn(C)c4c3)ccc2NC1=O,?,0,0,0
COc1ccc(Nc2ccc3c(n2)CN(Cc2ccccc2F)C(=O)CO3)cc1,63µM,0,?,?
COc1ccc(Nc2ccnc(N3CCN([S+](=O)([O-])c4cccc(C(F)(F)F)c4)CC3)n2)cc1,31.6µM,-,-,?
O=C1NCCN2CC3(CCN(C(=O)CCc4ccccc4)CC3)CC12 (stereo not drawn),0,-,-,0
COCC(=O)NC[C@@H]1C=C(C)[C@H](Cc2nc3ccc(Cl)cc3[nH]2)C[C@H]1C(C)C,?,0,0,70.8µM
CCC1Oc2ccc(NC(=O)Cc3ccc(F)cc3)cc2CN(Cc2ccc(Cl)cc2)C1=O (stereo not drawn),?,0,0,10µM
COc1ccc(-c2ccc(C(=O)NC3CCOC3)cc2)nn1 (stereo not drawn),0,-,-,0
Cc1sc2ccn(CC(C)C)c(=O)c2c1C(=O)N1CCC(C)CC1,45µM,0,0,0
COc1ccc(CN2Cc3[nH]cnc3C[C@H]2C(=O)NCc2ccc(C#N)cc2)c2ccccc12,?,0,0,79.4µM
COc1cccc(C(=O)N2CCC3(CC2)N(c2ccccc2)C(=O)CS3(=O)=O)c1,0,-,-,0
CCOc1ccccc1C(=O)NC1CCN(c2cc(-c3ccc(OC)cc3)[nH]n2)C1 (stereo not drawn),?,0,0,35µM
COc1ccc(C(=O)N2CCC3(CC2)CC(=O)c2ccc(Cl)cc2O3)cc1,50µM,0,0,?
CN(C)C(=O)c1ccc(OC2CCN(C(=O)c3ccc(Cl)cc3)CC2)nc1,?,0,0,39.8µM
O=C(Nc1ccc2c(c1)OCCO2)N1CCC2(CC1)CC(N1CCOCC1)CCO2 (stereo not drawn),0,-,-,0
COc1cccc(-c2cn3c(n2)N(C(=O)c2cccs2)CCC3)c1,?,35µM,0,0
CC(C)OCCCNC(=O)CCC1CCN(C(=O)c2ccccc2F)CC1,0,0,0,0
SMILES,HEK cytotox,Luciferase inh,NPR1 antag,NIH3T3 tox
Oc1ccccc1CN1CCNc2cnc(-c3ccccc3)cc2C1,63µM,0,?,?
CC(=O)c1cccc(NC(=O)Cn2c(-c3ccccc3)nc(C)cc2=O)c1,?,0,0,0
COc1ccc(NC(=O)C2=NO[C@@H]3CN(CCc4ccccc4)C[C@H]23)cn1,100µM,0,0,0
O=C1Cc2c(-c3cccc(N4CCOCC4)c3)n[nH]c2CN1Cc1ccccn1,0,0,0,?
COc1ccc(-c2nnc3ccc(Nc4cccc(OC)c4)nn23)nc1,?,0,0,?
Cc1cc(C)n(CCC(=O)N2CC(Oc3ccc(-c4nc(-c5ccccc5)no4)cc3)C2)n1,32µM,?,0.4µM,?

# High-throughput results as filed in PubChem BioAssay.
